Inconclusive results are not listed. Calls of active or inactive are those of the source. The call rests on the fitted dose curve; in most records, active means well fitted inhibition curve with a large enough effect; inconclusive means small, poorly fitted or top-dose-only effect; inactive means flat fitted curve, though single readings scatter.

For the test, the target named is Luciferin 4-monooxygenase (Photinus pyralis) (UniProt P08659). Put plainly: qHTS screen for small molecules that inhibit ELG1-dependent DNA repair: SAR in Biochemical Luciferin Assay. The note with it: purified firefly luciferase, luciferin luminescence counter-screen; series mostly up to 57.5 µM. An excerpt: Cancer cells divide rapidly compared to normal cells in the body. During cell division, cancer cells need to duplicate their genome by DNA replication. The failure of genome duplication leads to cancer cells' death. Therefore, inhibitors of DNA replication could specifically kill cancer cells. Based on this concept, many chemotherapeutic agents were developed and have been used to treat cancer patients. However, there are a limited number of agents available in the clinical setting, and some of those that do exist have low efficacy and severe side effects. Therefore, if we can find the compounds that effectively block DNA replication either by directly damaging DNA or by inhibiting other cellular mechanisms, the options for cancer treatment will be broadened. With this in mind, we developed a quantitative high-throughput ELG1-luciferase reporter gene assay. Small molecules that specifically block ELG1 function in response to DNA damage can be identified by monitoring the suppression of luciferase activity. Since ELG1 defines a pathway for repairing DNA damage, agents blocking ELG1 function can be used to sensitize cancer cells to chemotherapeutic agents whose mechanism of action involves the induction of DNA damage. This counter assay is a luciferase assay, that following treatment with putative ELG1 antagonists, aims to eliminate luciferase enhancers/inhibitors. NIH Molecular Libraries Probe Production Network [MLPCN] NIH Chemical Genomics Center [NCGC] MLPCN Grant: R03 MH092164 Assay Provider: Kyungjae Myung, NHGRI, NIH
3 uL of substrate reagent will be pipetted into each well in 1536-well white, solid-bottom plates using a FRD dispenser, followed by addition of 23 nL of DMSO or compounds by pintool. After compound addition, 1 µL of luciferase will be added into the wells. The plates will be read in a ViewLux CCD-based plate reader.
Consider `CCCCCC1C(=O)O[C@H](C)[C@@H](NC(=O)c2cccc(NC=O)c2O)C(=O)OC(C)C1OC(=O)CC(C)C` (some centres undefined), for which the molecule was called inactive.

`CO/C1=C\C(C)=C\[C@@H](C)[C@@H](O)[C@H](C)C/C(C)=C/C=C/[C@H](OC)[C@H]([C@@H](C)[C@@H](O)[C@H](C)[C@H]2C[C@@H](O)[C@H](C)[C@@H](C(C)C)O2)OC1=O`: the outcome was inactive. As for `CCCCCCCCCCCCCC(=O)O[C@@H]1[C@@H](C)[C@@]2(O)[C@H](C=C(CO)C[C@]3(O)C(=O)C(C)=C[C@@H]23)[C@@H]2C(C)(C)C12OC(C)=O` (some centres undefined), the entry is “inactive”. On to `CN[C@@H]1C[C@@]2(C)O[C@@H]([C@@H]1OC)n1c3ccccc3c3c4c(c5c6ccccc6n2c5c31)C(=O)NC4`, for which the call was inactive.

On to `COc1cc2c(cc1OC)C1C(=O)c3c(cc4c(c3O)C=CC(C)(C)O4)OC1CO2` (centres undefined), for which the outcome was inactive. The same measure for `C[C@@H]1C[C@H]2CC[C@H](O2)[C@H](C)C(=O)O[C@@H](C)C[C@@H]2CC[C@@H](O2)[C@@H](C)C(=O)O[C@H](C)C[C@H]2CC[C@H](O2)[C@H](C)C(=O)O[C@@H](C)C[C@@H]2CC[C@@H](O2)[C@@H](C)C(=O)O1`: “inactive”.

Take `C[C@@H]1C[C@@H]2[C@H]([C@H]3C=C(COC(=O)c4ccccc4)[C@@H](O)[C@]4(O)[C@@H](O)C(OC(=O)c5ccccc5)=C[C@@]14C3=O)C2(C)C`: the molecule was classed as inactive.

On to `COC[C@H]([C@@H](O)[C@@H](O)C(=O)NCC[C@@H](C)c1nc(/C=C/C[C@H]2OC3(C[C@H](O)[C@H]2C)OC([C@@H](C[C@@H](O)[C@@H](C)[C@@H](O)[C@@H](C)/C=C(C)/C(C)=C/C=C/C(C)=C\C#N)OC)[C@@H](OP(=O)(O)O)C3(C)C)co1)N(C)C` (some centres undefined), for which the molecule was called inactive. As for `COc1cc2c(cc1OC)[C@@H]1C(=O)c3ccc4c(c3OC1CO2)CC(C(C)C)O4` (some centres undefined), the entry is “inactive”.
